Bioassay records (PubChem)
Shown are actives, neighbours in structure and some others; about 9.2% of the full set was active somewhere.
NPC1 promoter act = activators of NPC1 promoter. 320,000 tested, 2.4% active. AID 485313. Huh7 NPC1 promoter luciferase reporter, 24 h. Potency, µM (top dose mostly 9.22 µM), inactives show at the top dose activation, most hits filed as activators; further: % of control where 0% means no effect; nearly all actives have a fitted effect of over 60% in size
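Cells: Huh7 expressing luciferase under the NPC1 promoter, 1500/well. Seeded 2 h, compound added, incubated 24 h at 37 °C. Luciferase reagent, 10 min ambient, then luminescence.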
ELG1 genotox = genotoxicity induction in ELG1-luciferase HEK293T cells; 330,000 tested, 1.3% active; HEK293T ELG1-luciferase reporter, luminescence, 16 h; Potency, µM (titrated, usually from 46 µM), for the others: at the top dose activity change, positive = activation, usual class: activators; further: % of control where 0% means no effect; nearly all actives have a fitted effect of over 60% in size
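Genotoxic stress is detected as increased luminescence from luciferase-tagged ELG1 in HEK293T cells, measured with ONE-Glo after a 16 hr treatment at 37 °C.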
FLuc modulator = firefly luciferase modulation, counter-screen for miR-21 project. P08659. purified FLuc, Km substrates, luminescence inhibition. Potency, µM (titrated, usually from 57.5 µM), for inactives: at the top dose activity change, negative = inhibition, most hits filed as inhibitors. 360,000 tested, 6.9% active;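 further: plate controls were vehicle for no effect and reference inhibitor for full effect; nearly all actives have a fitted effect of over 55% in size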
Target sequence (P08659 whole entry, looked up): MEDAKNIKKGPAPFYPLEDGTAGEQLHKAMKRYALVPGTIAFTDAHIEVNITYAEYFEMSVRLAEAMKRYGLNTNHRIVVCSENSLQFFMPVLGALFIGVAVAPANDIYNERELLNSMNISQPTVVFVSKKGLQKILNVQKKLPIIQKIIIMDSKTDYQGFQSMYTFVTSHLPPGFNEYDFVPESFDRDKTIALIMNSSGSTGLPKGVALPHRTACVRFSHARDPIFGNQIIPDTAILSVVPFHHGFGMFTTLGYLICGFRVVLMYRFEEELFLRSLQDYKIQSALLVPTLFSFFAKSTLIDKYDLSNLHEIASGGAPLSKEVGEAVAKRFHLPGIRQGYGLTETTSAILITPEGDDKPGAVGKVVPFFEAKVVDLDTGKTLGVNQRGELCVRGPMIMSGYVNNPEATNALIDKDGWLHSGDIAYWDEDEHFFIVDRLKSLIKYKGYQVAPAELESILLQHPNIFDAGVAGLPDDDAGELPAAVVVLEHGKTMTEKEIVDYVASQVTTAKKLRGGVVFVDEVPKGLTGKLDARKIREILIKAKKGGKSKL
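Purified P. pyralis luciferase, 10 nM final, with Km-level 10 uM D-luciferin and 10 uM ATP in 50 mM Tris acetate pH 7.5, 10 mM Mg acetate, 0.01% Tween-20, 0.05% BSA; 6-point qHTS titration about 60 µM downward; luminescence read.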
SMN2 splice up = increases expression of the SMN2 splice variant | HEK293 SMN2-luciferase splicing reporter, luminescence, 30-36 h | Potency, µM (top dose mostly 46.1 µM), without a hit: at the top dose activity change, positive = activation, most hits filed as activators | 210,000 tested, 2.8% active | AID 1458; further: % of control where 0% means no effect; nearly all actives have a fitted effect of over 55% in size
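HEK293 cells carry an SMN2 minigene-luciferase reporter in which exon 7 inclusion puts luciferase in frame. Cells were seeded at 2000 cells/well, attached for 10-12 hours, then exposed to compounds for 30-36 hours at 37C before ONE-Glo luminescence.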
Rab9 promoter act = Rab9 promoter activation | Huh7 Rab9 promoter-luciferase reporter, luminescence, 24 h | Potency, µM (highest dose often 9.22 µM), for the others: top-dose activation, negative = inhibition, most hits filed as activators | 320,000 tested, 2.8% active; further: % of control where 0% means no effect; nearly all actives have a fitted effect of over 60% in size
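Huh7 cells stably carrying a Rab9 promoter-luciferase reporter, 1500 cells per well in OP-MEM I with 10% FBS, treated with compound 24 hours at 37C. Luciferase activity read by luminescence after 10 minutes with Amplite reagent.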
ELG1 DNA repair = blocks ELG1-dependent DNA repair in HEK293T cells. HEK293T ELG1-luciferase reporter, luminescence, 16 h; DNA damage induced by 5-fluorouridine. Potency, µM (titrated, usually from 46.1 µM), for the others: top-dose activity change, negative = inhibition, actives largely listed as inhibitors. 330,000 tested, 2.3% active; further: on the % scale 0 is the no-effect control and ±100 the full control effect; nearly all actives have a fitted effect of over 55% in size
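Cells (2,000 per well) received 5-fluorouridine plus test compound or DMSO and were incubated 16 hr at 37 °C, 5% CO2. Luciferase activity was read by luminescence 30 min after ONE-Glo addition; signal suppression marked inhibition of damage-induced ELG1 function.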
Starred values were filed as active, the others as inactive; ? = inconclusive; . = no result given; [ ] = another dose, or the depositor's remark. The call rests on the fitted dose curve; in most records, active means well fitted curve in the direction sought with a large enough effect; inconclusive means small, poorly fitted or top-dose-only effect, or another doubt; inactive means no such curve, though single readings can be large; an effect the other way counts as inactive or inconclusive. Potency means the concentration at half of the fitted maximal effect.

SMILES | NPC1 promoter act | ELG1 genotox | FLuc modulator | SMN2 splice up | Rab9 promoter act | ELG1 DNA repair
COc1ccc(Cc2noc(-c3ccc(C)cc3)n2)cc1 | 13% | ? | ? | -2% | 14% | ?
Cc1ccc(O)c(NC2=C(Cl)C(=O)N(Cc3ccccc3)C2=O)c1 | -1% | 0% | 21µM* | 3% | -7% | 7%
Cc1ccc(/C=N/NC(=O)c2cc(-c3ccccc3)nc3ccccc23)o1 | -17% | 1% | 12µM* | . | -2% | -25%
CNc1nc(-c2ccc3c(c2)CCN3C(=O)c2ccc(F)cc2)cs1 | 25% | 3% | 12µM* | 2% | ? | -15%
Cc1noc(C)c1COC(=O)c1ccc(-c2nc3ccccc3s2)s1 | ? | 7.3µM* | 5.4µM* | 10µM* | 3.5µM* | ?
c1cncc(-c2nnc(-c3cccs3)o2)c1 | 15% | 11% | -14% | 1% | ? | ?
COc1ccc2c(c1)OC[C@H]1[C@H]2N2C(=O)CN(Cc3ccc(C)cc3)C(=O)[C@@]2(C)[C@H]1c1ccccc1 | -3% | -3% | 5% | . | -4% | ?
NC(=O)c1ccccc1-c1nc(-c2ccccc2)no1 | ? | ? | 24µM* | 21% | ? | ?
CCOC(=O)c1sc(NC(=O)C2CC(=O)N(c3ccccc3OC)C2)nc1C (stereo not drawn) | -3% | -4% | 8% | . | -1% | 3%
Cc1cc(=O)[nH]c(SCc2cn3ccccc3n2)n1 | 1% | 4% | -10% | 18% | -3% | ?
COc1cc(/C=N/NC(=O)CC2(C)OCCO2)cc(Br)c1O | -4% | 1% | -2% | -1% | -2% | 9%
CCn1c(/N=C/c2c[nH]c3ccccc23)nc2ccccc21 | 0% | 0% | 0.54µM* | . | -3% | 2%
Nc1nc2sc3c(c2cc1C(=O)NCC(=O)O)CCCC3 | 0% | -3% | 0.95µM* | . | -16% | -28%
CCOc1cccc(NC(=O)C2CC(=O)N(C)C(=Nc3cccc(OC)c3)S2)c1 (stereo not drawn) | . | . | -10% | -55% | . | .
CCS(=O)(=O)Nc1cccc(-c2cn3c(n2)SCC3)c1 | 0% | 3% | -2% | . | -3% | 15%
Cc1cccc(NC(=O)Cn2c(=O)n(Cc3ccco3)c(=N)c3c4c(sc32)COC(C)(C)C4)c1 | -3% | -6% | 4% | 3% | 0% | ?
Cc1ccc2nc(-c3ccncc3)[nH]c2c1 | 2.2µM* | 12µM* | 8.5µM* | . | ? | ?
CCc1cc(CN2CCOCC2)c(NC(=O)c2ccccc2)s1 | -1% | 7% | ? | -1% | 17% | 0%
NC(=S)N/N=C/c1ccc(-c2ccc(Cl)c(Cl)c2)o1 | 0% | 3% | ? | 4% | 16% | ?
COc1ccc(OC)c(/C=C2\SC(N3CCCC(C)C3)=NC2=O)c1 (stereo not drawn) | 6% | 1% | ? | . | -3% | ?
O=C(Nc1c(C(=O)Nc2ccc(F)cc2)oc2ccccc12)c1cc2ccccc2o1 | . | . | 2.7µM* | 2% | . | .
COc1cc(C2CC(=O)Nc3ccc4ccccc4c32)ccc1OC(=O)C(C)C (stereo not drawn) | . | . | -11% | 4% | . | .
COc1ccccc1NC(=O)c1cc2cc(Br)ccc2oc1=N | 26% | 2% | 4.8µM* | . | -1%[1.84 µM] | 25%
O=C(Cc1ccc(Cl)cc1)Nc1ccc(C(=O)N2CCCCC2)cc1 | 10% | 12% | 27µM* | . | -1% | -7%
Cc1nnc(NC(=O)c2ccc3ccccc3c2)o1 | 4% | 2% | 24µM* | -13% | 11% | 17%
SMILES | NPC1 promoter act | ELG1 genotox | FLuc modulator | SMN2 splice up | Rab9 promoter act | ELG1 DNA repair
c1ccc(CSc2nnc(NC3=NCCCCC3)s2)cc1 | ? | ? | 17µM* | 15% | 4µM* | 0%
NC(=S)NNC(=O)Nc1ccc(Cl)c(Cl)c1 | -2% | -1% | -6% | 8% | -9% | -14%
CN1/C(=C\C(=O)COC(=O)c2ccc(O)cc2)C(C)(C)c2ccccc21 | 1% | -7% | 5% | . | -1% | 21µM*
COc1ccccc1C(=O)CC(=O)C(=O)Nc1cccc([N+](=O)[O-])c1C | -2% | -7% | -3% | . | -8% | 18µM*
CC(C)[C@H](NS(=O)(=O)c1ccccc1)C(=O)OCC(=O)NC(=O)NC1CCCCC1 | . | -4% | . | . | . | 16µM*
COc1cc(SSc2cc(OC)cc([N+](=O)[O-])c2N)c(N)c([N+](=O)[O-])c1 | -2% | -8% | 8.5µM* | . | 0% | 7%
O=C(Nc1ccncc1)c1cccc(F)c1 | 0% | -9% | 2% | 4% | -1% | -4%
COc1ccc(/C=N/NC(N)=S)cc1OC(=O)c1ccccc1 | 0% | 17% | 0% | 13% | -6% | ?
Cc1c(C(=O)NCc2ccc3c(c2)OCO3)oc2ccc(S(=O)(=O)N3CCC(C)CC3)cc12 | -10% | -4% | 2% | -49% | -12% | 8.2µM*
COc1ccc(C2SCC(=O)N2CCc2ccc(OC)c(OC)c2)cc1 (stereo not drawn) | -7% | -8% | -1% | . | -1% | 18µM*
COc1cc(/C=N/Nc2ccccn2)ccc1O | 4% | 9.2µM* | 6µM* | . | ? | ?
N/C(=N\OC(=O)N1CCOCC1)c1ccc(Br)cc1 | ? | -2% | ? | -66% | ? | ?
O=C(Nc1nnc(-c2ccncc2)o1)c1ccc(Br)s1 | -2% | -7% | ? | -61% | -6% | 8.2µM*
CC1CN(C(=O)c2ccccc2NS(=O)(=O)c2ccc(Cl)cc2)CC(C)O1 (stereo not drawn) | . | 3% | . | . | . | -2%
Cc1noc(C)c1COC(=O)C1CCN(S(=O)(=O)c2c(Cl)cccc2Cl)CC1 | -4% | 28% | 3% | . | -7% | -12%
Cc1ccc(SCCN2CCN(CCc3ccccc3)CCC2=O)cc1 | -3% | 1% | -2% | . | -3% | 11%
CC1=CC2=NC(=O)/C(=C\c3cc(C)n(-c4ccccc4F)c3C)C(=N)N2O1 | -1% | -2% | 6µM* | -6%[1.84 µM] | -4% | -25%
O=C1CCCN1CCCNS(=O)(=O)c1ccc(F)c(F)c1 | -2% | -2% | 7% | . | 10% | -1%
Cc1ccc(C(=O)O)cc1Nc1nc2ccccc2n2nnnc12 | . | . | 17µM* | ? | . | .
CCN(C(=O)COC(=O)CNS(=O)(=O)c1ccc(SC)c([N+](=O)[O-])c1)C1CCCCC1 | 0% | 0% | -1% | . | 4% | ?
CCN(Cc1ccccc1)C(c1cc2ccc(C)cc2[nH]c1=O)c1nnnn1CCOC (stereo not drawn) | 1% | -5% | 1% | 17% | -1% | -7%
